Sampled rows, rich in hits. Any-hit rate of the full collection: about 0.44%.
YopH inh: blocks Yersinia enterocolitica YopH tyrosine phosphatase | fluorescence Ex485/Em525 | inhibition, % (no concentration beside the values) | actives 0.16% (n = 140,000) | AID 898; in the data active means inhibition above about 50%
RmlCD inh mix: RmlC/RmlD inhibition, mixture screen | RmlC/RmlD coupled enzyme inhibition, 384-well mixture HTS | inhibition, % at 5.5 µM | actives 0.39% (n = 110,000) | AID 1532; in the data active means inhibition above about 30%, passing the limit was not always enough
Hits are given with their value; . = inactive; / = no result given.

SMILES | YopH inh | RmlCD inh mix
CCN(C)c1ccc(/C=N\n2nnnc2N)cc1 | . | 71.1
CCOC1(C)OCC(=O)[C@]2(CCC3C4CCC5=CC(=O)C=CC5(C)C4C(=O)CC32C)O1 (some centres undefined) | . | /
CCCCNc1cc(NC(C)=O)cc2cc(OC)c(OC)cc12 | 79.6 | .
O=C(Nc1ccc(F)cc1)C(Sc1nc2ccccc2[nH]1)c1ccccc1 (centres undefined) | . | /
C=CCOC(=O)/C(=C\C=C\c1ccccc1)NC(=O)c1ccccc1 | . | /
CCCCn1c(-c2cccs2)nc2nc3ccccc3nc21 | . | .
O=C(CSc1n[nH]c(-c2cc(Cl)ccc2Cl)n1)NCCN1C(=O)CSC1=O | . | /
O/N=C\c1cccn1-c1ccc(Br)cc1 | . | .
COCCNC(=O)c1c(N)n(CCCn2ccnc2)c2nc3ccccc3nc12 | . | 124.1
O=C(NNC(=O)c1ccc(SCC2CCCO2)c([N+](=O)[O-])c1)c1ccc(F)cc1 (centres undefined) | . | .
O=C1NCCCC2c3cc(O)c4ccccc4c3OC12N1CCCCC1 (centres undefined) | 74.5 | .
CCOC(=O)c1nc(N)c(=O)n(-c2ccc(C)cc2)n1 | . | .
O=c1oc2c(CN3CCOCC3)c(O)ccc2c2ccccc12 | . | /
Cc1ccccc1N1C(=O)N(c2cccc(C(F)(F)F)c2)C2CS(=O)(=O)CC21 (centres undefined) | . | .
COc1ccc(C(=O)c2sc3nc(C)cc(-c4cccs4)c3c2N)cc1OC | . | /
Cc1cc(C)nc(SCC(=O)Nc2sc3c(c2C#N)CCC(C)C3)n1 (centres undefined) | 93.5 | .
Cc1c(CN(C)C)c2c(n1C)C(=O)c1ccc(Br)cc1-2 | . | .
O=C1C(Nc2ccccc2)=C(N2CCCCC2)C(=O)c2ccccc21 | 98.3 | .
CCOC(=O)N1CCN(C(=O)COc2cc(=O)n(CC)c3ccccc23)CC1 | . | .
O=c1oc2c(CN3CCOCC3)c(O)c(Cl)cc2c2c1CCCC2 | . | .
COC(=O)Oc1c(Br)c(=O)oc2ccccc12 | . | 30.2
CCOc1ccc(C2C(C#N)=C(N)SC(N)=C2C#N)cc1OC | . | .
CCOC(=O)COc1cc(=O)n(CC)c2ccccc12 | 51.9 | .
c1ccc(CCc2nn3c(Cc4ccccc4)nnc3s2)cc1 | . | .
O=C(CN1C(=O)C2CC=CCC2C1=O)Nc1nnc(SCc2ccc(Cl)cc2)s1 (centres undefined) | 75.8 | .
SMILES | YopH inh | RmlCD inh mix
CCCC(=O)Nc1cc(OC)c(OC)cc1C(=O)O | . | .
COc1ccc(C(=O)COC(=O)CNS(=O)(=O)c2ccc(C)cc2)cc1 | . | /
COCCNC(=O)c1c(NC(=O)c2nc(SC)ncc2Cl)sc2c1CCCC2 | . | .
O=C1C2=C(c3ccccc31)[N+](=O)[C@@H]1CCCC[C@@H]1N2[O-] | 58.6 | .
CN(C(=O)c1cccnc1)c1nnc(-c2cnccn2)s1 | . | .
O=C(NCc1nc2ccccc2[nH]1)C1=C[C@@H](c2ccc3c(c2)OCO3)C[C@@H](OCc2ccc(CO)cc2)O1 | / | .
O=C(NCc1ccccc1)C1CCCN1S(=O)(=O)c1cccc2cccnc12 (centres undefined) | 80.2 | .
COC(=O)c1cccc(NC(=O)CN2CCN(Cc3ccccc3)CC2)c1 | . | .
COc1ccccc1NC1=C(N2CCCCC2)C(=O)c2ccccc2C1=O | 90.2 | /
COC(=O)c1ccc(Cl)c(NC(=O)CN2CCN(Cc3ccccc3)CC2)c1 | 63.7 | .
COCCn1cnc2c1c(=O)n(CC(=O)OCC(=O)NCC(F)(F)F)c(=O)n2Cc1ccccc1 | . | /
Cc1nc2ccc(-c3nc4ccccc4o3)cc2[nH]1 | . | .
Nc1c(C(O)(C(F)(F)F)C(F)(F)F)cc(C(O)(C(F)(F)F)C(F)(F)F)c2ccccc12 | . | .
COc1ccc(N2C(=O)[C@@H]3[C@H](C2=O)[C@H]2c4ccccc4C=CN2[C@@H]3C(C)=O)cc1 | 60.5 | /
Nc1nnnn1/N=C/c1ccc(O)cc1 | . | .
CC(=O)N1CCC(N(CCN2CCOCC2)C(=S)Nc2ccccc2C)CC1 | . | /
N#Cc1cnn2c(-c3ccccc3)ccnc12 | . | .
O=C(NC1CCCC1)C1CCCN1S(=O)(=O)c1cccc2cccnc12 (centres undefined) | . | .
COCCCn1c(N)c(C(=O)OCCOC)c2nc3ccccc3nc21 | 50.6 | .
CC(=O)Nc1nc(-c2ccc(Cl)cc2)ns1 | . | /
COc1ccc([N+](=O)[O-])cc1NC(=O)C(C)Sc1nc(-c2ccccc2)cs1 (centres undefined) | . | /
CCc1cc(=O)oc2c(C)c(O)c(CN3CCCCC3)cc12 | . | 92.6
CN(C(=O)NC(=O)C1=C(N2CCOCC2)/C(=C/c2ccccc2)CC1)S(C)(=O)=O | . | 135.2
O=C1C=CC(O)(c2cc(=O)c3c(O)cc(O)cc3o2)C=C1 | . | .
CC[C@@]1(O)C(=O)OCc2c1cc1n(c2=O)Cc2cc3c(N)cccc3nc2-1 | / | .
SMILES | YopH inh | RmlCD inh mix
CC(=O)Nc1ccc(-c2nnc(SCC(=O)n3c4c(c5ccccc53)CCCC4)n2C)cc1 | 75.3 | .
O=C1c2ccccc2C(=O)c2c1cccc2N1CCOCC1 | . | /
CCc1ccc(NC(=S)NC(=O)CC(C)C)cc1 | . | /
CCCCN(C(=O)NC(=O)C1=C(N2CCOCC2)/C(=C/c2ccccc2)CC1)S(C)(=O)=O | . | /
O=C(CSc1nnc(-c2ccccc2)o1)n1c2c(c3ccccc31)CCCC2 | 56.0 | .
CC(=O)c1cccc(NC(=S)NC(=O)CC(C)(C)C)c1 | . | .
Cc1ccc(S(=O)(=O)N2CCCC(C(=O)NCc3ccco3)C2)cc1Cl (centres undefined) | 56.2 | .
O=C(CCNS(=O)(=O)c1cccs1)N1CCc2ccccc2C1 | . | .
O=C(c1ccco1)N1CCN(CC(=O)N2CCCc3c2c(=O)oc2ccc(O)cc32)CC1 | 52.6 | .
CN(C)CCNC(NC(=O)c1cccs1)C(Cl)(Cl)Cl (centres undefined) | . | /
CCOC(=O)c1sc2nc(N3CCOCC3)c3c(c2c1N)CCCC3 | . | .
O=C1NCCCC2c3c(cc(Br)c(O)c3Br)OC12N1CCOCC1 (centres undefined) | . | .
CCC(=O)NS(=O)(=O)c1ccc(-c2c(-c3ccccc3)noc2C)cc1 | / | .
CCOC(=O)c1nc(C)n(-c2ccc(Cl)cc2)n1 | 51.9 | .
CN1CCc2c(sc3c2C(=O)NC(c2cccc(OC(=O)c4cccs4)c2)N3)C1 (centres undefined) | 72.1 | /
Cc1scc(C(=O)N/N=C/c2ccc(Cl)s2)c1C | . | /
Cn1c(=O)c(-c2ccccc2)nn2c3ccccc3nc12 | . | .
Cc1nc2c(=O)n(C)c(=O)nc-2n(C)n1 | 101.1 | /
Cc1cccc(C)c1NC(=S)NC(C)CCc1ccccc1 (centres undefined) | . | /
O=C(/C(=C(\[O-])c1ccccc1)[n+]1ccc2ccccc2c1)c1ccccc1 | 69.2 | /
Cc1cc(NCCN2CCCCC2)n2c(nc3ccccc32)c1C#N | . | /
N[C@@H](C(=O)N[C@@H]1C(=O)N2C(C(=O)O)=C(Cl)CS[C@H]12)c1ccccc1 | 97.1 | .
COCCN(CCOC)Cc1c(O)ccc2c3c(c(=O)oc12)CCC3 | . | .
CC(=O)N1N=C(c2ccc3ccccc3c2)OC1(C)C | . | /
O=C(Oc1ccc2c3c(c(=O)oc2c1)CCCC3)c1cccs1 | . | /
CCC(=O)N/C(=N\OCc1ccc(F)cc1)c1nonc1NC(=O)CC | . | .
COc1ccc(C(=O)Nc2ccc([N+](=O)[O-])cn2)c(OC)c1 | . | /
